TIM10 inh – growth inhibitors of TIM10 yeast strain; S. cerevisiae TIM10 strain growth, BacTiter-Glo luminescence, 24 h; inhibition, % at 10 µM; 1.4% of 330,000 active; AID 463195;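 active means inhibition of 40% or more at the single tested concentration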;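 further: wild-type TIM10 isogenic control strain grown at permissive 25 °C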
PfHsp90 yeast 2 – inhibits growth of yeast expressing Plasmodium falciparum Hsp90. S. cerevisiae expressing PfHsp90, BacTiter-Glo ATP, 48 h; yeast lacking PDR1 and PDR3 efflux regulators. inhibition, % at 9.4 µM. 0.32% of 310,000 active;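 active means every replicate shows inhibition above about 80%, whatever the replicate mean, limit read from the data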
tim23-1 inh – tim23-1 yeast growth inhibition | inhibition, % at 20 µM | 1.3% of 330,000 active | AID 463212 | S. cerevisiae tim23-1 growth, BacTiter-Glo luminescence, 24 h;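 active means growth inhibition of the mutant yeast at or above 50%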;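 further: temperature-sensitive mutant grown at 25 °C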
ATG4B inh – inhibitors of human ATG4B cysteine protease. Q9Y4P1. ATG4B cleavage of LC3-PLA2, NBD-HPC fluorescence, 1 h. inhibition, % at 8.33 µM. 0.51% of 340,000 active; in the data active means inhibition above about 40%
Target sequence (Q9Y4P1 whole entry, looked up): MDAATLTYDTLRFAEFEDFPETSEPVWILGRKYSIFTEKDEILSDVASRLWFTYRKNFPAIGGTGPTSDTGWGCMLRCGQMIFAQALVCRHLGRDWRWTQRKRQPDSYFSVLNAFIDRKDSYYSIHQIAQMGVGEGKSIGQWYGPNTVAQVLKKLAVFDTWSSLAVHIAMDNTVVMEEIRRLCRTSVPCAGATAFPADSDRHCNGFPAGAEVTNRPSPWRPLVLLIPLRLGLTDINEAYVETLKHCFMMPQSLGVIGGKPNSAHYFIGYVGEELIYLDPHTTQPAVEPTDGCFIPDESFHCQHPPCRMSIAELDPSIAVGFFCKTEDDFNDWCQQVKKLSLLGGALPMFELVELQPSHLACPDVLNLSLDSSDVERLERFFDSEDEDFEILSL
tim10-1 inh – inhibits growth of tim10-1 mutant yeast; S. cerevisiae tim10-1 ts strain growth, BacTiter-Glo, 24 h; AID 463190; 2.2% of 330,000 active; inhibition, % at 20 µM;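 active means inhibition of at least 40%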;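 further: mutant grown at 25 °C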
SKKanGAS inh – blocks kanamycin growth of S. pyogenes SKKanGAS strain | BacTiter-Glo, 6 h | inhibition, % at 7.5 µM | 1.3% of 300,000 active;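 active means mean replicate score, as percent of positive control median, at least 50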;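 further: strain carries kanamycin resistance gene driven by streptokinase promoter and grows in 40 µg/ml kanamycin; loss of luminescence reflects streptokinase promoter inhibition or plain growth inhibition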
tim10-1 conf – tim10-1 yeast growth inhibition, confirmed; shares compounds with tim10-1 inh; S. cerevisiae tim10-1 ts strain growth, BacTiter-Glo, 24 h; inhibition, % at 20 µM; 56% of 7,400 active; AID 463213;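 active means inhibition of yeast growth at or above a set limit in either of two repeat tests at 20 µM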;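 further: tim10-1 mutant grown at permissive 25 °C to find synthetic lethal compounds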
tim10 confirm – confirmation of TIM10 yeast growth inhibitors | 63% of 4,600 active | AID 463215 | S. cerevisiae tim10 strain growth, BacTiter-Glo luminescence, 24 h | shares compounds with TIM10 inh | inhibition, % at 10 µM;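 active means inhibition of yeast growth at or above a set limit in either of two replicates at 10 µM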; further: this counterscreen used the strain with wild-type TIM10
A number is an active result; 0 = inactive; - = no result shown. Rows were chosen to be rich in hits. Some 4.7% of all compounds tested hit in one or more screens of this group.

SMILES	TIM10 inh	PfHsp90 yeast 2	tim23-1 inh	ATG4B inh	tim10-1 inh	SKKanGAS inh	tim10-1 conf	others
Fc1ccc(C[n+]2c(-c3ccccc3)cc(-c3ccccc3)cc2-c2ccccc2)cc1	49	-	0	0	55	0	52	tim10 confirm=59
CN(C)C(=O)Oc1ccc2c(=O)c(Oc3ccccc3Br)coc2c1	0	0	0	0	46	0	0
CN1C(=O)c2ccccc2Sc2ccc(C(=O)N3CCC4(CC3)OCCO4)cc21	0	-	0	0	0	0	-
Cn1c(=O)cc(SCC(=O)N2CCC3(CC2)OCCO3)c2ccc(Cl)cc21	0	0	0	0	0	-	-
CC(C(=O)Nc1ccc(Br)cc1C(=O)c1ccccc1)N1CCOCC1 (centres undefined)	0	0	0	0	41	0	0
Cc1cccnc1-n1c(CN2C(=O)c3ccccc3C2=O)nc2ccccc2c1=O	0	0	0	0	51	0	30
Cc1cc(-c2ccccc2)cc(-c2ccccc2)[n+]1CCc1ccccc1	0	0	0	0	0	0	-
C=C(C)CSc1nnc([C@@H](N)Cc2c[nH]c3ccccc23)o1	0	0	0	0	42	0	56
N[C@@H](Cc1c[nH]c2ccccc12)c1nnc(SCc2ccccc2)o1	0	0	0	0	43	0	47
CN(C(=O)COC(=O)c1cn(C)c2ccccc12)C1CCCCC1	0	0	0	0	0	-	-
COc1ccc2nc(NC(=O)CCc3nc(C4=CCN(C)CC4)no3)sc2c1	0	0	0	0	43	0	0
OC(Cn1c2ccccc2c2ccccc21)C[n+]1cccc2ccccc21 (centres undefined)	57	0	0	0	49	0	43	tim10 confirm=43
COc1cc(OC)c(OC)cc1CN1CCN(C(=O)COc2ccc3ccccc3c2)CC1	0	0	0	0	0	0	-
NC(=O)c1ccc(OCCC(O)N2CC=C(c3ccc(F)cc3)CC2)cc1 (centres undefined)	0	0	0	0	0	-	-
CCn1c(O)c(/C(C)=N/N2CCCCC2c2cccnc2)c(=O)[nH]c1=S (centres undefined)	0	0	0	0	48	0	0
Cn1cccc1/C=C1\C(=O)NC(=O)N(CCC2=CCCCC2)C1=O	-	0	-	0	-	0	-
O=C1CC(N2CC=C(c3ccc(F)cc3)CC2)C(=O)N1c1ccc(F)cc1 (centres undefined)	0	0	0	0	43	0	0
CCOC(=O)c1ccc(N2C(=O)CC(N3CC=C(c4ccc(F)cc4)CC3)C2=O)cc1 (centres undefined)	57	0	0	0	63	0	62	tim10 confirm=44
COc1ccc(N2C(=O)/C(=C/C=C/c3ccccc3[N+](=O)[O-])C(=O)NC2=S)cc1	0	-	0	0	0	0	-
CC(C)=CCSc1nnc([C@@H](N)Cc2c[nH]c3ccccc23)o1	0	0	0	0	45	0	32
COC(=O)C1=C(c2cccc(OCc3ccccc3)c2)C[C@@H]2CC[C@H]1N2C(=O)NCc1ccc(C(C)(C)C)cc1	0	0	0	0	0	-	-
N#Cc1cc2c(nc1SCC(=O)Nc1cc(Cl)ccc1Cl)C1CCN2CC1	0	0	0	0	40	0	0
Brc1ccc2[nH]cc(/C=N/N3CCCCC3)c2c1	0	0	0	0	42	0	0
COc1ccc(N2C(=O)NC(=O)/C(=C\c3ccc([N+](=O)[O-])s3)C2=O)cc1	81	0	0	0	68	0	71	tim10 confirm=38
O=C(c1cc2c(s1)-c1ccccc1OC2)N1CCC2(CC1)OCCO2	0	-	0	0	0	0	-
SMILES	TIM10 inh	PfHsp90 yeast 2	tim23-1 inh	ATG4B inh	tim10-1 inh	SKKanGAS inh	tim10-1 conf	others
CC(=O)OC[C@]12CCC(C)=C[C@H]1O[C@@H]1[C@H](O)[C@@H](OC(C)=O)[C@@]2(C)[C@]12CO2	0	-	0	0	54	-	49
CCCCn1c(O)c(C(CC)=Nc2ccc(OC)cc2OC)c(=O)[nH]c1=O	0	0	0	0	41	0	0
COc1cccc(Oc2coc3cc(OC(=O)N(C)C)ccc3c2=O)c1	0	0	0	0	0	0	-
C=C(C=O)CC1CC(O)[C@]2(C)OC3CC4OC5C[C@]6(C)O[C@]7(C)CCC8OC9C[C@]%10(C)OC%11C(C)=CC(=O)OC%11CC%10OC9C[C@@H](C)C8OC7CC6O[C@]5(C)CC5OC5C4OC3CC2O1 (some centres undefined)	0	0	0	0	59	0	29
Cc1c(C(c2ccc(Br)cc2)c2c(O)c3ccccc3oc2=O)c(=O)n(-c2ccccc2)n1C (centres undefined)	0	0	0	0	0	0	-
COc1ccccc1CNC(=O)CCC(=O)N1C[C@H]2C[C@@H](C1)c1cccc(=O)n1C2	0	0	0	0	0	0	-
Cc1cnc[nH]1	0	0	0	0	0	-	-
Cc1ccc(/C=C2/Sc3ccc(C(=O)N4CCC5(CC4)OCCO5)cc3NC2=O)cc1	0	0	0	0	47	53	0
N[C@@H](Cc1c[nH]c2ccccc12)c1nnc(SCc2ccc(F)cc2)o1	-	-	-	0	-	0	-
CSc1ncc(Cl)c(C(=O)O)n1	0	0	0	0	0	0	-
Cc1cc(/C=C2\C(=O)NC(=O)N(c3cccc(F)c3)C2=O)c(C)n1-c1cc(C(=O)O)cc(C(=O)O)c1	0	0	0	0	0	0	-
C#C[C@]1(O)CCC2C3C(=O)C=C4C=CCC[C@]4(C)C3CC[C@@]21C (some centres undefined)	-	-	-	0	-	-	-
Cc1ccc(Cn2nnnc2CN2CCC(n3nnc4cc(C(F)(F)F)ccc43)CC2)cc1	0	-	0	0	0	0	-
O=C1NC(=O)N(Cc2ccco2)C(=O)/C1=C\c1cccn1CCOc1ccc(Cl)cc1	41	0	0	0	47	0	41	tim10 confirm=39
O=C1/C(=C\c2cc3c(cc2Br)OCO3)N2CCC1CC2	0	0	0	0	53	0	38
CCCCn1c(O)c(C(CC)=NCc2cc(OC)cc(OC)c2)c(=O)[nH]c1=O	0	0	0	0	0	0	-
FC(F)(F)c1ccccc1CNCCc1c[nH]c2ccccc12	61	0	0	0	43	0	62	tim10 confirm=60
CCOc1cccc(N2C(=O)/C(=C/c3ccco3)C(=O)NC2=S)c1	0	0	0	0	0	0	-
O=C(CCN1CCOCC1)NCC(=O)Nc1ccc(Br)cc1C(=O)c1ccccc1	0	0	0	0	0	0	-
CC(=O)OCC[N+](C)(C)C	0	0	0	0	0	0	-
Clc1ccc(C[n+]2c(-c3ccccc3)cc(-c3ccccc3)cc2-c2ccccc2)cc1	0	0	0	0	45	0	38
